Laboratory results as given in PubChem BioAssay AID977607 (Broad Institute, 2014).
In all, about 1,500 compounds went through this assay and about 460 (31%) were called active. Inconclusive results (about 1%) are left out.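 The calls were made as follows: active = curve reaches 40% activation over neutral controls at an AC40 no higher than the top valid tested concentration; inconclusive = no clear call, values can overlap the other calls; inactive = signal moving opposite to the expected increase, and the rest.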 The list is a sample of the results. Potency and affinity values are given separately.

Assay: activators of glucose-dependent insulin secretion, dose response, cell-based, INS-1E, Gaussia luciferase, luminescence, cherry-pick, set 2 (AID 977607);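 also: 0% = median of the plate neutral control wells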
Conditions: INS-1E GLuc insulin secretion reporter, 2-3 h, stronger effect = higher value; at 35 µM, 100% = signal doubled over neutral wells unless noted

Max activation, inactive:
CCOc1nc(NC(=O)NS(=O)(=O)Oc2ccccc2Cl)nc(-c2ccccc2)n1 -20.8% [at 0.0016 µM, 100% = signal doubled over neutral wells]
Cc1ccc(-c2ccc([C@@H]3[C@@H]4CN(Cc5ccccc5F)C[C@H]3N4)cc2)cc1 26.7% [at 0.42 µM, 100% = signal doubled over neutral wells]
CC1Oc2ccccc2N(Cc2cccc(F)c2)C1=O (stereo not given) -13.7% [at 0.005 µM, 100% = signal doubled over neutral wells]
O=C(NC1CCCC1)C(C1CC1)n1c(-c2ccccn2)nc2ccccc21 (stereo not given) -23.1% [at 0.135 µM, 100% = signal doubled over neutral wells]
CC(C)C(C(=O)NCc1ccco1)N(CC1CCCO1)C(=O)CNS(=O)(=O)c1ccc(F)cc1 (stereo not given) -14.9% [at 11 µM, 100% = signal doubled over neutral wells]
CCSc1ncnc2sc3c(c12)CCC3 31.4%
COc1ccccc1-c1cnc2c(Nc3cccc(OC(F)(F)C(F)F)c3)nccn12 -17.8% [at 11 µM, 100% = signal doubled over neutral wells]
Cc1cccc(CN2C(=O)CSc3ccc(C(=O)NC4CC4)cc32)c1 41% [at 0.135 µM, 100% = signal doubled over neutral wells]
Cc1cc(NCc2ccccn2)nc2ccccc12 -14.9% [at 0.005 µM, 100% = signal doubled over neutral wells]
CCOc1ccc(CCNC(=O)c2cc(C)on2)cc1OCC -13.4% [at 0.135 µM, 100% = signal doubled over neutral wells]
O=C(CN1C(=O)NC(Cc2c[nH]c3ccccc23)C1=O)NCCc1ccccc1 (stereo not given) 21% [at 11 µM, 100% = signal doubled over neutral wells]
COc1ccc(CCn2nnc(-c3ccc(NC(C)=O)c(Cl)c3)n2)cc1 -24.6% [at 11 µM, 100% = signal doubled over neutral wells]
COc1ccc(C2CC(=O)C(c3ccc(C)cc3)=CN2Cc2ccccc2)cc1 (stereo not given) -26.2%
O=c1c2sccc2n(Cc2cccc(F)c2)c(=O)n1-c1ccc(F)cc1 -14.5% [at 0.005 µM, 100% = signal doubled over neutral wells]
COc1ccc2nc(CCN(C)C(=O)C3CCC(=O)N(Cc4cccc(F)c4)C3)[nH]c2c1 (stereo not given) -20.4%
COc1cccc(-c2ccc3c(c2)N(Cc2cccc(F)c2)C(=O)C(C)S3)c1 (stereo not given) -26.7% [at 11 µM, 100% = signal doubled over neutral wells]
CN(C(=O)c1ccc(C#N)cc1)c1nnc(-c2cnccn2)s1 -16.1% [at 0.42 µM, 100% = signal doubled over neutral wells]
Cc1cc(C)n(CC(=O)n2c3ccccc3c3ccccc32)n1 20.6%
CN[C@H]1C[C@@H](c2ccccc2)N(C(C)=O)C[C@H]1CO -14% [at 0.135 µM, 100% = signal doubled over neutral wells]
COC(=O)c1ccc(C)c(-n2c(=O)n(Cc3ccccc3)c(=O)c3[nH]cnc32)c1 -20.8% [at 0.005 µM, 100% = signal doubled over neutral wells]
CC1CN(Cc2ccccc2)C(=S)NC1=O (stereo not given) -25.1% [at 3.8 µM, 100% = signal doubled over neutral wells]
Cc1c(C=O)c2ccccn2c1C(=O)c1ccc(F)cc1 -14.1% [at 0.0016 µM, 100% = signal doubled over neutral wells]
Cc1ccc(C(=O)c2sc3nc4c(cc3c2N)CCC4)cc1 -20.2% [at 3.8 µM, 100% = signal doubled over neutral wells]
O=C(N/N=C/c1ccncc1)c1cc(-c2ccc(Br)s2)[nH]n1 46.1%
Fc1cccc(-c2nnn3c2nc(Cl)c2ccccc23)c1 -32% [at 11 µM, 100% = signal doubled over neutral wells]
CCc1cc2c(COC(=O)c3cccc(NS(C)(=O)=O)c3)cc(=O)oc2cc1O -16.1%
O=C1CCc2cc(S(=O)(=O)N3CCN(c4ccc(F)cc4)CC3)cc3c2N1CC3 -14.5% [at 0.0016 µM, 100% = signal doubled over neutral wells]
CC(C)(C(=O)N1CCC1(C)C(=O)NS(=O)(=O)c1cccc(Cl)c1)c1ccccc1 (stereo not given) -17.3% [at 0.135 µM, 100% = signal doubled over neutral wells]
CCOc1ccccc1CNS(=O)(=O)c1cnc[nH]1 -8.34% [at 0.005 µM, 100% = signal doubled over neutral wells]
CN1CCN(CC(O)COC(c2ccc(Cl)cc2)c2ccc(Cl)cc2)CC1 (stereo not given) -16.1% [at 11 µM, 100% = signal doubled over neutral wells]
CC(=O)C(C)n1c(CN(C)Cc2ccccc2)nc2c1c(=O)n(C)c(=O)n2C (stereo not given) 13.8% [at 11 µM, 100% = signal doubled over neutral wells]
COc1ccccc1CSc1nc2c(c(=O)n(C)c(=O)n2C)n1C -16.4%
CCOC(=O)c1nn(-c2ccccc2)c2nc(Nc3ccccc3)cc(=O)n12 -18.7% [at 0.0016 µM, 100% = signal doubled over neutral wells]
O=S(=O)(c1ccc(=S)[nH]c1)N1CCCCCC1 19.7%
Cc1ccc(C(=O)c2sc(Nc3ccccc3)c(C#N)c2N)cc1 -18.3% [at 0.005 µM, 100% = signal doubled over neutral wells]
